How the values were obtained:
Assay in all cases: DAPPL (digital affinity profiling via proximity ligation, sequencing); 10 mM Tris-HCl pH 7.5, 50 mM NaCl, 1 mM DTT, 4% glycerol, room temperature, 30 min; GST-TFs on glutathione beads, 16-mer random dsDNA library, 0.1% formaldehyde crosslink after washing; high values mean tight binding
Details in all cases: protein: recombinant; tags: N-terminal GST; dsDNA, one strand shown
[1] = molecular target: T1, FLI1 (Homo sapiens, UniProt Q01543 1-452)
T1 sequence: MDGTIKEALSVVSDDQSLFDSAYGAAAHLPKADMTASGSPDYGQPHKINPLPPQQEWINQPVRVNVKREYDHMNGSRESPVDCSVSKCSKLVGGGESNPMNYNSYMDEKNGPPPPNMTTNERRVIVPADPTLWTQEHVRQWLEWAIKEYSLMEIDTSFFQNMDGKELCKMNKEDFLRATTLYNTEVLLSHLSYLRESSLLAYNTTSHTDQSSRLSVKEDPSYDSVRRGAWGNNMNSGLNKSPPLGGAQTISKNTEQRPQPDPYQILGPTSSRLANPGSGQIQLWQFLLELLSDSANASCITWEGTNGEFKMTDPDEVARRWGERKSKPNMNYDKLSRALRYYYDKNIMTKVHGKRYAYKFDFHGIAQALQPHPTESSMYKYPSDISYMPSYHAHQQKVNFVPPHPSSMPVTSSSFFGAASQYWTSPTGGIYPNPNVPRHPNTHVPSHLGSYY
Method in brief: (§1)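 Human transcription factors were made in yeast as GST fusions, captured on glutathione beads and barcoded with DNA. With a tag-only sample included, the pool was incubated with 200 nmole of a random double-stranded 16-mer DNA library in Tris/NaCl/DTT/glycerol buffer at room temperature for 30 min, then crosslinked with 0.1% formaldehyde after washing, ligated by proximity, amplified and sequenced. For binding signal, each hexamer's read frequency for a factor is divided by its frequency for the tag-only sample.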

[2] = molecular target: T2, ELK1 (Homo sapiens, UniProt P19419 1-428)
T2 sequence: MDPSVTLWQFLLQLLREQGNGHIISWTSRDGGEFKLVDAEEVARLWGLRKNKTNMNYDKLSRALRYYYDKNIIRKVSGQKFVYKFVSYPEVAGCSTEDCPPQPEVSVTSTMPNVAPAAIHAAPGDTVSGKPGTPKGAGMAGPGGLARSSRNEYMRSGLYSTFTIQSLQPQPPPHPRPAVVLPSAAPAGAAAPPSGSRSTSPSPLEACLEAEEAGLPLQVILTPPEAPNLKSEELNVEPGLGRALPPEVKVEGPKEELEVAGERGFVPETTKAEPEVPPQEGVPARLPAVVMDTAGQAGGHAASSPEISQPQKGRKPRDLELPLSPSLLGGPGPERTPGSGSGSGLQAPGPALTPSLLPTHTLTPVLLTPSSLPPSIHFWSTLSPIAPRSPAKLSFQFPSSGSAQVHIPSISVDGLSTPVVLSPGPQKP
Method in brief: as §1

[3] = molecular target: T3, GABPA (Homo sapiens, UniProt Q06546 1-454)
T3 sequence: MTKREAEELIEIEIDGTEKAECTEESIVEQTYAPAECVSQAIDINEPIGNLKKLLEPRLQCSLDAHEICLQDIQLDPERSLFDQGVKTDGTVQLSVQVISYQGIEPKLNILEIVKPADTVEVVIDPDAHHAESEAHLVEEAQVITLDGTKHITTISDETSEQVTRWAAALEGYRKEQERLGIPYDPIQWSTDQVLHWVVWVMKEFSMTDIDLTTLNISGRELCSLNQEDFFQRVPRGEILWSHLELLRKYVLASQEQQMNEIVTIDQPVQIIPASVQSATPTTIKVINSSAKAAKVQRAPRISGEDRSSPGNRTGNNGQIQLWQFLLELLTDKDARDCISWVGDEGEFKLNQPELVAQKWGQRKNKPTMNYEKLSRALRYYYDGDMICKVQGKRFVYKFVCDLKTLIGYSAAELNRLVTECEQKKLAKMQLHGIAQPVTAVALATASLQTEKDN
Method in brief: as §1

[4] = molecular target: T4, ERG (Homo sapiens, UniProt P11308 1-479)
T4 sequence: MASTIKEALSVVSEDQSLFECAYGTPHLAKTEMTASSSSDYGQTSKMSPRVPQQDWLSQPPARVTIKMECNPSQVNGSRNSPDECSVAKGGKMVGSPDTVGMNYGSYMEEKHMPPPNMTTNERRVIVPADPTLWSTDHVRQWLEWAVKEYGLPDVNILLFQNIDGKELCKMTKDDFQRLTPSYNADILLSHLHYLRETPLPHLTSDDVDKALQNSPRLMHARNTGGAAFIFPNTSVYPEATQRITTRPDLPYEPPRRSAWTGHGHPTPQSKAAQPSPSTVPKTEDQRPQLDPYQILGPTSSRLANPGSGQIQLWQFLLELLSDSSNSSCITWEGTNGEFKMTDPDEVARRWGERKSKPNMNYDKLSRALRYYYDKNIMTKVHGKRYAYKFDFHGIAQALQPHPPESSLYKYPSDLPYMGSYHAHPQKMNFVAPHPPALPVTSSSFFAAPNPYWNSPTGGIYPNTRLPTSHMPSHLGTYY
Method in brief: as §1

[5] = molecular target: ELF1 (Homo sapiens, UniProt P32519 1-619)
Method in brief: as §1

[6] = molecular target: T5, EHF (Homo sapiens, UniProt Q9NZC4 1-300)
T5 sequence: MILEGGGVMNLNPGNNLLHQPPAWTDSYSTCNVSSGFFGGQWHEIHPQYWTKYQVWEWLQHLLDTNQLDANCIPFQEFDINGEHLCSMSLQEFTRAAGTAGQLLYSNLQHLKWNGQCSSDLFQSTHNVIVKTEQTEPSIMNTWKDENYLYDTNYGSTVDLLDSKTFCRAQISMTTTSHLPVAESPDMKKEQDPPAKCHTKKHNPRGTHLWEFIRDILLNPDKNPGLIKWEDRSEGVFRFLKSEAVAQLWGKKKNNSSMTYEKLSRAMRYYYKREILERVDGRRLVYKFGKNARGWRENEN
Method in brief: as §1

[7] = molecular target: SPI1 (Homo sapiens, UniProt P17947 1-270)
Method in brief: as §1

[8] = molecular target: SPIB (Homo sapiens, UniProt Q01892 1-262)
Method in brief: as §1

[9] = molecular target: T6, ELK3 (Homo sapiens, UniProt P41970 1-407)
T6 sequence: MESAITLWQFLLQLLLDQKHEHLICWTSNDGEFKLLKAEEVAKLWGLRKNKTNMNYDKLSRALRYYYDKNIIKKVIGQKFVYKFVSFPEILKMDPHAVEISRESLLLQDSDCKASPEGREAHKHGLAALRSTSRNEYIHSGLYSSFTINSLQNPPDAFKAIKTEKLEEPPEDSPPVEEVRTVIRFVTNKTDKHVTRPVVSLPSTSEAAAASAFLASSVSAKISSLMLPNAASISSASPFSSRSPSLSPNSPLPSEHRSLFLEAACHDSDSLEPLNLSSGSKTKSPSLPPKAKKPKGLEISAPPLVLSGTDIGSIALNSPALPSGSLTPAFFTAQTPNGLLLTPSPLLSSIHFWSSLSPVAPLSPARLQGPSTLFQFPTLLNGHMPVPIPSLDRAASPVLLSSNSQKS
Method in brief: as §1

Sequence of SPIB (Q01892 whole entry): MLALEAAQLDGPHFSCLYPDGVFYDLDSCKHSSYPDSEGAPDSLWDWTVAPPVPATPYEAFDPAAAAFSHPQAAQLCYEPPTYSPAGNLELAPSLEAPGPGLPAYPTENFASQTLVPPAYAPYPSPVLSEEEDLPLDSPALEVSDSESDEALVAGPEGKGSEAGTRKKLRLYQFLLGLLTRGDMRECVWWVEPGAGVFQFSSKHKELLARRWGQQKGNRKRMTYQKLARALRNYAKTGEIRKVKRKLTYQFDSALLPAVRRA
Sequence of ELF1 (P32519 whole entry): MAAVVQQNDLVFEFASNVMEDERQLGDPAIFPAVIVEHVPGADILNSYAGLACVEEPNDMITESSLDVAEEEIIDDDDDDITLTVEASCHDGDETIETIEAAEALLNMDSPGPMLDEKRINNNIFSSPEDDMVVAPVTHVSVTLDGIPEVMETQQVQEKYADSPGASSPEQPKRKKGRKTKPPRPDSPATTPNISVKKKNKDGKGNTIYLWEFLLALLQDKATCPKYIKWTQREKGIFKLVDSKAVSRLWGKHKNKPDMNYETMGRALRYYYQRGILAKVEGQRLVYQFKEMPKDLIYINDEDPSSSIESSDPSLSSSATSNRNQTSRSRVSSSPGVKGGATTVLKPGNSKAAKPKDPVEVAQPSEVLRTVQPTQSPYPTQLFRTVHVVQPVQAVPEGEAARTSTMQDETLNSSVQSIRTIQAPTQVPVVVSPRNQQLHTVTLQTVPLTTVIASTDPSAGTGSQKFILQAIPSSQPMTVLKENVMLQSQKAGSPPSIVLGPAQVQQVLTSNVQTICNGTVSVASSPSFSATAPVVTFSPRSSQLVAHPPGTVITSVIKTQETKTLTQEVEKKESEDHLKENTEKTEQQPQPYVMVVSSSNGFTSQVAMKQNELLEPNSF

| Sequence | binding signal [1] | binding signal [2] | binding signal [3] | binding signal [4] | binding signal [5] | binding signal [6] | binding signal [7] | binding signal [8] | binding signal [9] |
| --- | --- | --- | --- | --- | --- | --- | --- | --- | --- |
| ATCCAC | 1.23 fold enrichment (6-mer frequency, TF over GST control) | 1.28 fold enrichment (6-mer frequency, TF over GST control) | 1.32 fold enrichment (6-mer frequency, TF over GST control) | 1.22 fold enrichment (6-mer frequency, TF over GST control) | 1.22 fold enrichment (6-mer frequency, TF over GST control) | 1.25 fold enrichment (6-mer frequency, TF over GST control) | 1.15 fold enrichment (6-mer frequency, TF over GST control) | 1.19 fold enrichment (6-mer frequency, TF over GST control) | 1.27 fold enrichment (6-mer frequency, TF over GST control) |
| CGACCA | 1.2 fold enrichment (6-mer frequency, TF over GST control) | 1.27 fold enrichment (6-mer frequency, TF over GST control) | 1.23 fold enrichment (6-mer frequency, TF over GST control) | 1.15 fold enrichment (6-mer frequency, TF over GST control) | 1.31 fold enrichment (6-mer frequency, TF over GST control) | 1.28 fold enrichment (6-mer frequency, TF over GST control) | 1.24 fold enrichment (6-mer frequency, TF over GST control) | 1.16 fold enrichment (6-mer frequency, TF over GST control) | 1.37 fold enrichment (6-mer frequency, TF over GST control) |
| TTCGCA | 1.23 fold enrichment (6-mer frequency, TF over GST control) | 1.36 fold enrichment (6-mer frequency, TF over GST control) | 1.33 fold enrichment (6-mer frequency, TF over GST control) | 1.29 fold enrichment (6-mer frequency, TF over GST control) | 1.27 fold enrichment (6-mer frequency, TF over GST control) | 1.34 fold enrichment (6-mer frequency, TF over GST control) | 1.32 fold enrichment (6-mer frequency, TF over GST control) | 1.46 fold enrichment (6-mer frequency, TF over GST control) | 1.25 fold enrichment (6-mer frequency, TF over GST control) |
| TATAAC | 1.22 fold enrichment (6-mer frequency, TF over GST control) | 1.21 fold enrichment (6-mer frequency, TF over GST control) | 1.2 fold enrichment (6-mer frequency, TF over GST control) | 1.28 fold enrichment (6-mer frequency, TF over GST control) | 1.29 fold enrichment (6-mer frequency, TF over GST control) | 1.15 fold enrichment (6-mer frequency, TF over GST control) | 1.12 fold enrichment (6-mer frequency, TF over GST control) | 1.39 fold enrichment (6-mer frequency, TF over GST control) | 1.18 fold enrichment (6-mer frequency, TF over GST control) |
| TGATGT | 1.31 fold enrichment (6-mer frequency, TF over GST control) | 1.31 fold enrichment (6-mer frequency, TF over GST control) | 1.19 fold enrichment (6-mer frequency, TF over GST control) | 1.13 fold enrichment (6-mer frequency, TF over GST control) | 1.26 fold enrichment (6-mer frequency, TF over GST control) | 1.14 fold enrichment (6-mer frequency, TF over GST control) | 1.25 fold enrichment (6-mer frequency, TF over GST control) | 1.41 fold enrichment (6-mer frequency, TF over GST control) | 1.12 fold enrichment (6-mer frequency, TF over GST control) |
| CACCAC | 1.15 fold enrichment (6-mer frequency, TF over GST control) | 1.2 fold enrichment (6-mer frequency, TF over GST control) | 1.23 fold enrichment (6-mer frequency, TF over GST control) | 1.18 fold enrichment (6-mer frequency, TF over GST control) | 1.18 fold enrichment (6-mer frequency, TF over GST control) | 1.11 fold enrichment (6-mer frequency, TF over GST control) | 1.18 fold enrichment (6-mer frequency, TF over GST control) | 1.14 fold enrichment (6-mer frequency, TF over GST control) | 1.06 fold enrichment (6-mer frequency, TF over GST control) |
| CTGGGT | 1.21 fold enrichment (6-mer frequency, TF over GST control) | 1.1 fold enrichment (6-mer frequency, TF over GST control) | 1.18 fold enrichment (6-mer frequency, TF over GST control) | 1.12 fold enrichment (6-mer frequency, TF over GST control) | 1.17 fold enrichment (6-mer frequency, TF over GST control) | 1.12 fold enrichment (6-mer frequency, TF over GST control) | 1.13 fold enrichment (6-mer frequency, TF over GST control) | 1.09 fold enrichment (6-mer frequency, TF over GST control) | 1.1 fold enrichment (6-mer frequency, TF over GST control) |
| ACCTAT | 1.18 fold enrichment (6-mer frequency, TF over GST control) | 1.26 fold enrichment (6-mer frequency, TF over GST control) | 1.16 fold enrichment (6-mer frequency, TF over GST control) | 1.07 fold enrichment (6-mer frequency, TF over GST control) | 1.21 fold enrichment (6-mer frequency, TF over GST control) | 1.21 fold enrichment (6-mer frequency, TF over GST control) | 1.17 fold enrichment (6-mer frequency, TF over GST control) | 1.15 fold enrichment (6-mer frequency, TF over GST control) | 1.17 fold enrichment (6-mer frequency, TF over GST control) |

Source: PMC7862700, “An all-to-all approach to the identification of sequence-specific readers for epigenetic DNA modifications on cytosine”
